Assay outcomes (PubChem BioAssay)
Sampled rows, rich in hits. Any-hit rate of the full collection: about 6.5%.
VACV mCherry inh: vaccinia inhibition (mCherry reporter); Potency, µM (highest dose often 36.5 µM), for the others: at the highest dose activity change, negative = inhibition, most hits filed as inhibitors; hit rate 0.63% among 310,000; Vaccinia virus mCherry reporter infection, fluorescence; calls by dose curve; tested in A549 cells; further: potency means the concentration at half of the fitted maximal effect; nearly all actives have a fitted effect of over 35% in size
Lassa entry inh: inhibitors of Lassa virus binding or cell entry; Potency, µM (series often up to 37.9 µM), for inactives: at the top dose activity change, negative = inhibition, usual class: inhibitors; Lassa virus pseudotype entry inhibition, cell reporter; hit rate 1.2% among 300,000; AID 540256; calls by dose curve; tested in HEK293 cells; further: potency means the concentration at half of the fitted maximal effect; nearly all actives have a fitted effect of over 50% in size
FMDV antiviral: antivirals against foot and mouth disease virus; hit rate 1.2% among 410,000; FMDV antiviral cell-based qHTS; Potency, µM (series often up to 57.9 µM), for the others: top-dose activity change, negative = inhibition, hits mostly inhibitors; AID 1159524; calls by dose curve; tested in HEK293T cells; further: read-out not given here; potency means the concentration at half of the fitted maximal effect; nearly all actives have a fitted effect of over 45% in size
Vaccinia Venus: inhibitors of vaccinia virus (Venus reporter). Vaccinia virus Venus reporter expression, fluorescence. Potency, µM (highest dose often 36.5 µM), inactives show at the top dose activity change, negative = inhibition, usual class: inhibitors. hit rate 0.46% among 330,000. AID 720580; calls by dose curve; tested in A549 cells; further: potency means the concentration at half of the fitted maximal effect; nearly all actives have a fitted effect of over 30% in size
HCMV antiviral: blocks human cytomegalovirus replication; HFF cells, HCMV-luciferase reporter, 72 h; stronger effect = lower value; activity change, negative = inhibition, % at 57.5 µM; hit rate 4.5% among 410,000; AID 1259415; in the data active means activity change below about -60%; inconclusive means no clear call, values can overlap the other calls; inactive means above about -39%
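Screen run at 2 compound doses on HFFs infected with reporter HCMV, MOI 1 PFU/cell. Luciferase activity from cell lysates at 72 h post infection gave inhibition relative to buffer-only and Salinomycin wells.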
Marburg entry inh: inhibitors of Marburg virus binding or cell entry; Marburg virus pseudotyped entry inhibition, cell reporter; Potency, µM (series often up to 37.8 µM), for the others: at the top dose activity change, negative = inhibition, most hits filed as inhibitors; hit rate 1.8% among 300,000; calls by dose curve; tested in HEK293 cells; further: potency means the concentration at half of the fitted maximal effect
An asterisk follows results filed as active; i = inactive; ? = inconclusive; nt = no result given; + = active, no number; ! = not confirmed by another sample; [ ] = another dose, or the depositor's remark. On the % scale 0 is the no-effect control and ±100 the full control effect.

SMILES | VACV mCherry inh | Lassa entry inh | FMDV antiviral | Vaccinia Venus | HCMV antiviral | Marburg entry inh
O=C(CCCn1c(=O)[nH]c2cc(Cl)ccc2c1=O)NCCCN1CCN(c2ccc(F)cc2)CC1 | nt | nt | ? | nt | -62* | nt
CC(=O)N1CCCc2cc(S(=O)(=O)N3CCCC(C(=O)N4CCN(c5ccccc5F)CC4)C3)ccc21 (configuration not stated) | ? | ? | 16µM* | -29% | ? | nt
Cc1ccc(N(NC(=O)C(O)(c2ccccc2)c2ccccc2)C(=O)CCl)cc1 | ? | ? | 8.9µM* | ? | -99* | 13µM*
Nc1ccn([C@@H]2O[C@H](CO)[C@@H](O)C2O)c(=O)n1 (some centres not stated) | 0.45µM* | ? | -24% | -27% | -97* | ?
O=C1CCCC=C1C(O)CCOCc1ccccc1 (configuration not stated) | nt | nt | nt | nt | nt | 7%[14.2 µM]
Cc1ccc(C)c(NC(=O)C2CCN(c3ncnc4c3nc3n4CCCCC3)CC2)c1 | i | 18%[46.1 µM] | -6% | -2% | 38 | nt
O=C(c1ccc2c(=O)n(CCc3ccccc3)c(=O)[nH]c2c1)N1CCN(c2ccc(F)cc2)CC1 | ? | ? | 11µM* | 0% | -38 | ?
CCCC(=O)NC(c1ccccc1Cl)c1c(O)ccc2ccccc12 (configuration not stated) | ? | ? | ? | -30% | -16 | -8%
Cc1cc(C)c(NC(=O)CS(=O)CC(=O)Nc2ccc(-n3cnnn3)c(C)c2)c(C)c1 (configuration not stated) | -6% | ? | -12% | -13% | -69* | ?
O=C(Nc1nc(-c2ccc3c(c2)OCCO3)cs1)C1CC(=O)N(c2ccc3c(c2)OCCO3)C1 (configuration not stated) | -18% | nt | nt | ? | nt | nt
CCOC(=O)Cc1csc(NC(=O)CC)n1 | -2% | 1% | nt | 0% | 6 | 3%
COc1ccccc1N1CCN(C(=O)c2nc(SC)ncc2Cl)CC1 | -25% | ? | 25% | -10% | 21 | -19%[46.1 µM]
COc1ccc(OC)c(-c2ccc(O)c(CN3CCc4c([nH]c5ccccc45)C3)c2)c1 | -9% | nt | -11% | -7% | nt | nt
c1ccc(-c2cn(-c3ccccc3)c3[n+]2CCS3)cc1 | i | ? | ? | -15% | ? | ?
COc1ccc(N2CCN(S(=O)(=O)c3ccc4c(c3)C(C(C)C)C(=O)N4)CC2)cc1 (configuration not stated) | -20% | 6%[46.1 µM] | ? | -7% | -20 | nt
O=C(c1ccco1)N1CCN(Cc2c(Cl)cccc2Cl)CC1 | nt | nt | 0% | nt | 35 | nt
O=C(CN1CCCC1)N/N=C/c1c(O)ccc2ccccc12 | nt | nt | -17% | nt | 33 | nt
COCCNC(C(=O)Nc1ccc([N+](=O)[O-])cc1Br)c1ccccc1 (configuration not stated) | -5% | -5% | ? | -24% | -82* | -9%
COC(=O)C1=C(c2cccc(OCc3ccccc3)c2)C[C@@H]2CC[C@H]1N2C(=O)NCc1ccccc1OC | ? | nt | -7% | ? | -88* | nt
CC(C)c1ccc(NC(=O)c2cc(S(=O)(=O)N3CCCC3)c[nH]2)cc1 | -28% | nt | -17% | -28% | -77* | nt
COc1cc(N/N=C/c2ccccc2O)ncn1 | 14µM* | ? | 14% | ? | -103* | ?
Cn1nc([N+](=O)[O-])nc1Oc1ccccc1F | -1% | ? | -11% | -7% | 0 | -10%[46.1 µM]
CN1CCN(C(=O)Cn2c(-c3cccs3)cc3cc(Cl)ccc32)CC1 | -15% | 6%[46.1 µM] | -3% | -11% | -27 | nt
COc1cc(OC)cc(C(=O)NCC(=O)OCC(=O)N2c3ccccc3NC(=O)C2(C)C)c1 | i | nt | 1% | -7% | -98* | 6%[46.1 µM]
COc1cccc(Nc2nc(-c3sc(NC(=O)c4ccccc4)nc3C)cs2)c1 | -27% | nt | -18% | ? | -61* | nt
O=C1CCC=C1C(O)CCc1ccccc1 (configuration not stated) | nt | nt | nt | nt | nt | 34%[14.2 µM]
CN(C)c1ccc(/C=C2\C=Cc3ccccc32)cc1F | -9% | nt | nt | 8% | nt | nt
O=[N+]([O-])c1ccc(O)c(/C=N\N=C2c3ccccc3-c3ccccc32)c1 | -19% | ? | ? | -14% | -89* | 14µM*
